Assay results published in the supplement of paper PMC3334620.
In all, about 33,000 sequences were measured (“E-score (-0.5 to 0.5)”: median about -0.0034, highest 2% from about 0.25 on). Only a selection was taken, and the highest values are over-represented in it overall.

target: T1, Yap3 (UniProt P38749); test: PBM E-score (8-mer binding enrichment) (E-score (-0.5 to 0.5)); higher = stronger / more preferred TF binding; settings: protein concentration: 100 nM; construct: GST-full length
T1 sequence: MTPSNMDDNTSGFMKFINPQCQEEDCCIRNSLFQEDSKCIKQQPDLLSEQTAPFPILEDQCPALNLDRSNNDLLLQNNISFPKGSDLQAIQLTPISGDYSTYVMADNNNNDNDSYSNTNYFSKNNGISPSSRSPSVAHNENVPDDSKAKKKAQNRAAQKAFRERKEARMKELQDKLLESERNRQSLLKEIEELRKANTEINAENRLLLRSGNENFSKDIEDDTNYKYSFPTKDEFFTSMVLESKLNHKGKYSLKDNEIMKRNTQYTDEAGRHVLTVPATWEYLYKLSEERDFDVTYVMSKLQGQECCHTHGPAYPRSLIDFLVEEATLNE
In short: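 The E-score, a modified Wilcoxon-Mann-Whitney statistic, was computed by the Universal PBM Analysis Suite for every ungapped eight-base word pooled with its reverse complement. Scans behind it were normalised with masliner after bound GST-tagged yeast transcription factors were detected with fluorescent anti-GST. The proteins, at about 100-200 nM, had been applied to universal all-10-mer Agilent arrays made double-stranded by primer extension.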

Sequence | PBM E-score
CGTAATTC | 0.296
GAGGGGCA | -0.299
ACGGAGGG | -0.139
AAATAAGC | 0.12
ATTACGCG | 0.311
GAAAATTA | 0.207
CCTTAGCC | -0.0133
GAAATGCC | 0.0869
GACTCATC | -0.108
AATAGAAG | 0.0527
GTCCATAA | -0.0433
CACTGGAC | -0.0821
AATTATTC | 0.256
TGGGGACA | -0.0974
ATAATGTA | 0.292
TAGGAGAA | -0.178
AATGTAAT | 0.253
GAAAAAAA | 0.287
ACCCGCAG | -0.0808
CTCTATCC | -0.00886
TCCATCCA | -0.0216
GGATTGCC | -0.116
GTTATTAA | 0.262
CAATGATA | 0.137
TATAGTAA | 0.27

Sequence | PBM E-score
TATCATGA | 0.0822
GACGGGGA | -0.164
CGTTCATA | -0.0126
AGCAAGAT | 0.14
ACGCTTAT | -0.04
TAACCTTA | -0.0831
CAGAGAAG | -0.127
ACAACCAC | 0.0359
AGACTGAA | -0.0205
CATAAGAG | -0.071
CGTATAAA | 0.156
AACGGCGG | -0.208
ATAATTCG | 0.242
GTATTTGA | 0.137
CGTCCTTC | 0.0406
ACTAATTA | 0.362
AGAATGCG | 0.0426
ATGGTTCC | 0.0898
AATCAACA | 0.304
ACGTAATG | 0.354
CGAATATC | 0.154
TAATAACA | 0.189
ATAAATTA | 0.365
TAATAAAA | 0.324
AATATTTA | 0.295

Sequence | PBM E-score
ACAGATCC | 0.145
GCATTAAA | 0.177
GTAGGGAA | 0.0975
AGATTACC | 0.155
ACAAATAC | 0.293
CGCTCAAG | -0.114
CCAAAGAA | 0.124
GTAGATTA | 0.245
CCAATTAG | 0.177
AACATACT | 0.012
ACATTACT | 0.213
CAAATATA | 0.0799
ATGAATTG | 0.208
AGACATAT | 0.185
CAATTTCC | 0.0859
TAATACAA | 0.279
GGCGGTGA | 0.132
AATAACAC | 0.288
ATACTTAC | 0.0503
AGAAAGAA | 0.0357
GCCGATCA | 0.00289
TCGGATAA | 0.143
ATTACAAA | 0.37
TATTAACA | 0.23
AAGGTGCG | -0.131

Sequence | PBM E-score
AAAATATC | 0.257
AAATGATA | 0.275
ATATATGC | 0.224
AAACGATA | 0.0765
CTTGGTGC | -0.023
TATTCACA | 0.27
CTCCCTCA | -0.122
CTTATGAA | 0.0398
AATTTAAT | 0.261
TACGCTGA | 0.156
CTGATTTA | 0.14
AATTATAG | 0.234
ACAACAGC | 0.0808
GTGATCGA | 0.282
CTAAATTA | 0.212
TGCGACAA | -0.00108
CCTCAGGA | -0.184
CCAGAAAC | 0.0139
AATGGAAG | 0.105
AATAATCG | 0.107
GGTAGTCA | -0.176
CCACCAAC | 0.0331
AATAGAAC | 0.16
TCTAATAA | 0.167
GAACTCGC | 0.0628

Sequence | PBM E-score
ATATATCA | 0.118
CGTAGATC | 0.0115
AAGTATAC | 0.266
ACTTACGC | 0.122
CAGGTGGG | -0.0568
GGTTACGA | 0.06
AGTTATTC | 0.096
ATAAAAAT | 0.199
CCTCGTAG | -0.00114
GTAGCGTA | 0.0978
CTATTTAA | 0.0559
CCGCGAGG | -0.0632
AACTCATT | 0.0581
AGCAAAGC | 0.0118
CCAGATAG | -0.0894
CTTATTCA | 0.106
CATATTAC | 0.282
CAATTATA | 0.167
GAAATCCA | 0.0886
GAAAGATC | -0.0498
ACTTGGGC | -0.119
GAGGTCTA | -0.165
CCTAGTCA | 0.0001
AAGAGCCG | -0.0966
GCAATATA | 0.216

Sequence | PBM E-score
AATGTGAA | 0.255
GTGTAACA | -0.00489
AATTTAAC | 0.113
TCAGTAGA | 0.0364
TATAATGA | 0.136
CCATGTAG | -0.014
ATTAAATC | 0.211
GAACCCTA | -0.054
CCAGTCTC | -0.22
AGAACGCC | -0.109
CGTATTAA | 0.0173
ATTTAATG | 0.282
GAAAGAGA | 0.0574
TTTACAAA | 0.262
ACAATACA | 0.0763
TAATATAA | 0.344
AGTGCCTC | -0.229
ATGGCCAA | -0.114
ACTTTACA | 0.052
CAAGCAAA | 0.00556
AATGCAAG | 0.0231
ACAAGAAT | 0.1
AAGATAAA | 0.286
TAAATAGA | -0.0374
AAATTAGG | 0.196

Sequence | PBM E-score
AATCGGGA | 0.0297
GGCTGGGA | -0.103
ATAATACC | 0.226
CCTCAGGC | -0.249
ATTATAAT | 0.319
CTTAACAC | 0.114
AATACAAA | 0.259
TGGTAGAA | -0.0125
CTTATTTA | 0.11
CACCACGG | -0.366
ATTGCAAT | 0.283
GATTTCGA | 0.12
ACCCGGGT | -0.12
AGCACACT | 0.0288
AACCACCG | -0.0601
CATACTGA | 0.136
ATTAAATG | 0.266
CATTACTA | 0.292
AGGCCACA | -0.191
ATTCATTA | 0.174
GATGGGGA | -0.0817
CCTTCATC | -0.195
